GRIN3A LBD mod = binders of NR3A ligand-binding domain, primary screen, biophysical, differential scanning fluorimetry, uHTS | 340,000 tested, 2.5% active | Tm shift relative to glycine control, % at 25 µM | NR3A LBD differential scanning fluorimetry, Tm shift; 0% = protein alone, 100% = glycine-bound protein;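 active = melting temperature shift of at least 10% of the positive control shift, at one fixed dose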
FAS-TE inh = FAS thioesterase domain inhibitors, primary screen, biochemical, fluorescence intensity, uHTS; inhibition, % at 15 µM; 360,000 tested, 0.67% active; AID 602261, 2012; recombinant FAS-TE, OMFH fluorogenic substrate, fluorescence endpoint; Fatty acid synthase (Homo sapiens), P49327;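 active = compounds whose normalised, plate-corrected inhibition of enzyme fluorescence in the single-dose primary screen is 50% or more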;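 note: 0% = DMSO with enzyme and 100% = substrate without enzyme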
MPTP block = mitochondrial permeability transition pore inhibitors, primary screen, biochemical, isolated mouse mitochondria, absorbance. Ca2+ swelling absorbance, 30 min. inhibition, % at 10 µM. 360,000 tested, 1.4% active;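 active = inhibition of 50% or more, scaled per plate between neutral and stimulator controls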;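 note: 0% = DMSO wells given calcium and 100% = 1 mM EGTA wells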
rCAG RNA binder = binders of r(CAG) RNA repeats, primary screen, biochemical, fluorescence; inhibition, % at 3 µM; AID 651821, 2012; 370,000 tested, 1.3% active; r(CAG) RNA repeat, TO-PRO-1 dye displacement fluorescence;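 active = inhibition above the plate cutoff, the mean of all test compounds on that plate plus 3 SD, cut at about 35% in these data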;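 note: 0% = DMSO alone and 100% = 100 µM mitoxantrone as full dye displacement; higher means more dye released from RNA so lower well fluorescence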
Myeloid diff MLP = induction of myeloid progenitor differentiation, primary screen, cell-based, flow cytometry, MLPCN library. calls only at 10 µM. ER-HoxA9 myeloid progenitors, lysozyme-GFP differentiation. 360,000 tested, 1% active. AID 624256, 2012;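 active = normalized GFP-positive differentiation at or above the plate's own cutoff, the solvent-only control mean plus 3 SD; inconclusive = no clear call, values can overlap the other calls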;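 note: cells exposed to compound for four days before flow analysis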
Rh123 counter = fluorescence retest of MPTP screen hits in isolated mitochondria, single concentration | inhibition, % at 10 µM | shares compounds with MPTP block | AID 624504, 2012 | 5,000 tested, 78% active | membrane potential, Rhodamine 123 fluorescence; in the data active = inhibition above about 22%;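 note: 0% = DMSO vehicle and 100% = positive control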
MPTP swell DR = mitochondrial permeability transition pore inhibitors, dose response, biochemical, absorbance, uHTS hits; 780 tested, 58% active; shares compounds with MPTP block; IC50, µM; isolated mitochondria swelling; in the data active = IC50 below about 20 µM
MPTP counter DR = fluorescent counter-screen in isolated mitochondria, dose response, counter-screen for MPTP inhibitor project, biochemical, fluorescence, uHTS hits | shares compounds with MPTP block | isolated mitochondria counterscreen, fluorescence read-out | IC50, µM | 780 tested, 49% active | AID 651564, 2012; in the data active = IC50 below about 80 µM
* hit, by the source's call; i = inactive; ? = inconclusive; · = no result shown; ! = not confirmed by another sample. In the library only some 5.7% were active in any assay of this set; here they are far more common.

SMILES | GRIN3A LBD mod | FAS-TE inh | MPTP block | rCAG RNA binder | Myeloid diff MLP | Rh123 counter | others
Cc1ccc(-c2ccc(=O)n(CC(=O)NCCC(C)C)n2)cc1 | 0 | -4 | 0 | 0 | i | ·
CCCCCCCCCCOC(=O)Cn1c(COc2ccccc2OC)[n+](C)c2ccccc21 | -408 | -28 | 53* | 7 | i | 95*
CC(=O)OCCCN1CCC2(CCCCC2)C1=O | · | · | · | 2 | · | ·
CC(=O)N1N=C(c2ccccc2)CC1c1cccc([N+](=O)[O-])c1 (stereo not drawn) | -1 | 15 | 1 | -4 | i | ·
CC1CCCCC1NC(=S)Nc1ccc(SC(F)F)cc1 (stereo not drawn) | 10 | 21 | 66* | -2 | ? | 91*
CNc1nc(NCCOc2ccccc2Cl)c2sccc2n1 | · | -2 | 1 | 0 | i | ·
CCN(CC)S(=O)(=O)c1cc(NC(=O)CNc2cccc(S(=O)(=O)N3CCCC3)c2)ccc1C | -3 | 9 | 54* | · | i | 95*
COCc1[nH]nc2c1C(c1ccc(F)cc1)NC2=O (stereo not drawn) | · | · | · | 3 | · | ·
Cc1onc(-c2ccccc2)c1C(=O)NNC(=S)NC(=O)c1ccc(Cl)cc1Cl | -8 | 0 | 104* | 14 | i | 33*
Cc1cc(/C=N/n2cnnc2)c(C)n1-c1ccccc1 | -1 | -10 | -4 | -6 | i | ·
COC(=O)N1Cc2ccnnc2CC1c1ccccc1-c1ccc(OC)cc1 (stereo not drawn) | · | · | · | 3 | · | ·
CCN(CC)S(=O)(=O)c1cccc(NC(=O)CCSc2ccc(Cl)cc2)c1 | 2 | 20 | 76* | 2 | i | 85*
Cc1ccccc1NC(=O)c1ccc2c(c1)OCCO2 | -1 | -2 | 3 | -1 | i | ·
CCCOc1ccc(C(=O)NNC(=S)NC(=O)c2cc(-c3ccc(Cl)cc3)nc3ccccc23)cc1 | 14* | 20 | 93* | 16 | i | 20*
COc1ccc2[nH]c(CN3CCC(CO)(CCOc4ccccc4)CC3)c(C)c2c1 | -3 | -1 | 66* | -6 | i | -16 | MPTP swell DR=5.8*;MPTP counter DR=>80
S=C(NCCSCc1ccc(Cl)cc1Cl)Nc1ccccc1 | 17* | 26 | 97* | -1 | i | 105*
CC1CCN(c2nc(-c3cccnc3)nc3scc(-c4ccccc4)c23)CC1 | 1 | 21 | 6 | 1 | i | ·
C[C@H]1Cn2cnc(C(=O)N3CCN(c4ccccc4)CC3)c2C(=O)N1 | · | · | · | 6 | · | ·
CCOC(=O)c1cnn(-c2sc(C(=O)OCC)c(C)c2C(=O)OCC)c1N | -3 | -61 | 88* | 13 | i | 74*
Cc1ccccc1N=Nc1c(N)[nH]n(-c2ccccc2)c1=O | · | · | · | 10 | · | ·
CCCC(NCC(O)COc1ccc(-c2ccccc2)cc1)c1ccccc1 (stereo not drawn) | -2 | 2 | 55* | -3 | ? | 5 | MPTP swell DR=4*;MPTP counter DR=48*
CCN(C(=O)COC(=O)/C=C/c1cccc([N+](=O)[O-])c1)c1ccccc1 | 0 | 28 | 0 | -6 | i | ·
O=C(C1CCN(c2ncnc3c2sc2cccc(F)c23)CC1)N1CCN(Cc2ccccc2)CC1 | · | · | · | 4 | · | ·
CCOC(=S)SCC(=O)Nc1nc(-c2ccc(Br)cc2)cs1 | 9 | -168 | 80* | 9 | i | 75*
COc1cccc(NC(=O)CN(C)C(=O)c2cc(-c3ccccc3)nc3ccc(C)cc23)c1 | 6 | 6 | 0 | 4 | i | ·
SMILES | GRIN3A LBD mod | FAS-TE inh | MPTP block | rCAG RNA binder | Myeloid diff MLP | Rh123 counter | others
O=C(NC1C/C(=N/O)c2cc3c(cc21)OCO3)C(F)(F)F (stereo not drawn) | 1 | -6 | 145* | 3 | i | -8 | MPTP swell DR=>100;MPTP counter DR=>80
O=C(Nc1ccc(Cl)cc1)Nc1nc(-c2ccccc2)cs1 | 11* | 0 | 94* | 13 | i | 92*
C[C@H]1COC2=C1C(=O)C(=O)c1c2ccc2c1CCCC2(C)C | -10 | 36 | 0 | · | i | ·
CCCCCc1ccc(-c2cn(CN3C(=O)c4ccccc4C3=O)nn2)cc1 | 10 | -8 | 71* | 5 | i | 11 | MPTP swell DR=<0.2*;MPTP counter DR=<2.5*
Cc1ccnn1CC(=O)N/N=C/c1cccs1 | -1 | -10 | -1 | 2 | i | ·
COc1ccc(C(=O)CSc2nnc(Cn3cnc4ccccc43)o2)cc1 | 0 | -6 | 84* | 11 | i | 66*
CCCn1nc(NS(=O)(=O)c2cccc3nonc23)c2cc3cc(C)ccc3nc21 | -1 | 5 | 1 | 23 | ? | ·
CC1(O)CC(c2ccc(Cl)cc2)=NN1C(=O)c1ccc(Cl)cc1 (stereo not drawn) | -4 | 11 | 68* | 3 | i | 88*
C#Cc1cccc(Nc2nc(NCc3ccccc3)nc3ccsc23)c1 | · | 21 | 14 | 6 | i | ·
COc1ccc2c(c1)[C@H]1[C@H](CO2)[C@H](c2ccccc2)[C@]2(C)C(=O)Nc3ccc(F)cc3C(=O)N12 | 3 | 40 | 0 | 5 | i | ·
O=C(N/N=C/C1C(c2ccccc2)C1(Cl)Cl)c1cccc(Cl)c1 (stereo not drawn) | -5 | 3 | 75* | 6 | i | 80*
COc1cc(C(=O)Nc2ccc(Cl)c(C(F)(F)F)c2)cc(OC)c1OC | 1 | 26 | 81* | 2 | i | 77*
O=C(Nc1cc(Cl)cc(Cl)c1)C(c1ccccc1)N1CCCCC1 (stereo not drawn) | -8 | 38 | 83* | 2 | i | 98*
O=C1c2ccccc2C(=O)N1CC(O)COc1ccc(Cl)cc1 (stereo not drawn) | 1 | -2 | 0 | -6 | i | ·
CN(CC(=O)Nc1ccc(Cl)c(C(F)(F)F)c1)C(=O)C1CC(=O)N(C2CCCC2)C1 (stereo not drawn) | -2 | 9 | 1 | -1 | i | ·
CCOC(=O)COc1ccc(S(=O)(=O)NCc2ccncc2)cc1 | 0 | -4 | 88* | 0 | i | 86*
O=C(Nc1cccnc1)Nc1cccc([N+](=O)[O-])c1 | 7 | 4 | 62* | 6 | i | 89*
CN(c1ccc(NC(=O)Cc2cn(C)c3ccccc23)cc1)c1ccccn1 | · | · | · | 7 | · | ·
CCCCNc1c(-c2ccc(OC)c(SC(C)CC)c2)nc2ccc(C)cn12 (stereo not drawn) | -39 | 28 | 59*! | -6 | ? | 99*
O=C1CCCN2N=C(SCC(=O)N3N=C(c4ccc(Br)cc4)CC3c3ccc(F)cc3)SC2=N1 (stereo not drawn) | -1 | 45 | 0 | 3 | i | ·
COC(=O)c1ccc2c(C(C)c3ccccc3O)c[nH]c2c1 (stereo not drawn) | · | · | · | 9 | · | ·
